Results: the supplement of paper PMC11732987, “Enantioselective OTUD7B fragment discovery through chemoproteomics screening and high-throughput optimisation” (Communications Chemistry, 2025)

Columns and labels:
Test in all cases: log2 ratio of Biotin-Ahx-Ub-VS probe labelling (fragment/DMSO); higher = less target engagement (more negative = stronger competition), active = hit call of the paper (q ≤ 0.05, log2 ratio ≤ -1)
Settings in all cases: compound concentration: 200 uM; treatment time: 3 h
USP34 = USP34 (UniProt Q70CQ2)
Sequence of USP34 (Q70CQ2 whole entry, the tested form may be a part): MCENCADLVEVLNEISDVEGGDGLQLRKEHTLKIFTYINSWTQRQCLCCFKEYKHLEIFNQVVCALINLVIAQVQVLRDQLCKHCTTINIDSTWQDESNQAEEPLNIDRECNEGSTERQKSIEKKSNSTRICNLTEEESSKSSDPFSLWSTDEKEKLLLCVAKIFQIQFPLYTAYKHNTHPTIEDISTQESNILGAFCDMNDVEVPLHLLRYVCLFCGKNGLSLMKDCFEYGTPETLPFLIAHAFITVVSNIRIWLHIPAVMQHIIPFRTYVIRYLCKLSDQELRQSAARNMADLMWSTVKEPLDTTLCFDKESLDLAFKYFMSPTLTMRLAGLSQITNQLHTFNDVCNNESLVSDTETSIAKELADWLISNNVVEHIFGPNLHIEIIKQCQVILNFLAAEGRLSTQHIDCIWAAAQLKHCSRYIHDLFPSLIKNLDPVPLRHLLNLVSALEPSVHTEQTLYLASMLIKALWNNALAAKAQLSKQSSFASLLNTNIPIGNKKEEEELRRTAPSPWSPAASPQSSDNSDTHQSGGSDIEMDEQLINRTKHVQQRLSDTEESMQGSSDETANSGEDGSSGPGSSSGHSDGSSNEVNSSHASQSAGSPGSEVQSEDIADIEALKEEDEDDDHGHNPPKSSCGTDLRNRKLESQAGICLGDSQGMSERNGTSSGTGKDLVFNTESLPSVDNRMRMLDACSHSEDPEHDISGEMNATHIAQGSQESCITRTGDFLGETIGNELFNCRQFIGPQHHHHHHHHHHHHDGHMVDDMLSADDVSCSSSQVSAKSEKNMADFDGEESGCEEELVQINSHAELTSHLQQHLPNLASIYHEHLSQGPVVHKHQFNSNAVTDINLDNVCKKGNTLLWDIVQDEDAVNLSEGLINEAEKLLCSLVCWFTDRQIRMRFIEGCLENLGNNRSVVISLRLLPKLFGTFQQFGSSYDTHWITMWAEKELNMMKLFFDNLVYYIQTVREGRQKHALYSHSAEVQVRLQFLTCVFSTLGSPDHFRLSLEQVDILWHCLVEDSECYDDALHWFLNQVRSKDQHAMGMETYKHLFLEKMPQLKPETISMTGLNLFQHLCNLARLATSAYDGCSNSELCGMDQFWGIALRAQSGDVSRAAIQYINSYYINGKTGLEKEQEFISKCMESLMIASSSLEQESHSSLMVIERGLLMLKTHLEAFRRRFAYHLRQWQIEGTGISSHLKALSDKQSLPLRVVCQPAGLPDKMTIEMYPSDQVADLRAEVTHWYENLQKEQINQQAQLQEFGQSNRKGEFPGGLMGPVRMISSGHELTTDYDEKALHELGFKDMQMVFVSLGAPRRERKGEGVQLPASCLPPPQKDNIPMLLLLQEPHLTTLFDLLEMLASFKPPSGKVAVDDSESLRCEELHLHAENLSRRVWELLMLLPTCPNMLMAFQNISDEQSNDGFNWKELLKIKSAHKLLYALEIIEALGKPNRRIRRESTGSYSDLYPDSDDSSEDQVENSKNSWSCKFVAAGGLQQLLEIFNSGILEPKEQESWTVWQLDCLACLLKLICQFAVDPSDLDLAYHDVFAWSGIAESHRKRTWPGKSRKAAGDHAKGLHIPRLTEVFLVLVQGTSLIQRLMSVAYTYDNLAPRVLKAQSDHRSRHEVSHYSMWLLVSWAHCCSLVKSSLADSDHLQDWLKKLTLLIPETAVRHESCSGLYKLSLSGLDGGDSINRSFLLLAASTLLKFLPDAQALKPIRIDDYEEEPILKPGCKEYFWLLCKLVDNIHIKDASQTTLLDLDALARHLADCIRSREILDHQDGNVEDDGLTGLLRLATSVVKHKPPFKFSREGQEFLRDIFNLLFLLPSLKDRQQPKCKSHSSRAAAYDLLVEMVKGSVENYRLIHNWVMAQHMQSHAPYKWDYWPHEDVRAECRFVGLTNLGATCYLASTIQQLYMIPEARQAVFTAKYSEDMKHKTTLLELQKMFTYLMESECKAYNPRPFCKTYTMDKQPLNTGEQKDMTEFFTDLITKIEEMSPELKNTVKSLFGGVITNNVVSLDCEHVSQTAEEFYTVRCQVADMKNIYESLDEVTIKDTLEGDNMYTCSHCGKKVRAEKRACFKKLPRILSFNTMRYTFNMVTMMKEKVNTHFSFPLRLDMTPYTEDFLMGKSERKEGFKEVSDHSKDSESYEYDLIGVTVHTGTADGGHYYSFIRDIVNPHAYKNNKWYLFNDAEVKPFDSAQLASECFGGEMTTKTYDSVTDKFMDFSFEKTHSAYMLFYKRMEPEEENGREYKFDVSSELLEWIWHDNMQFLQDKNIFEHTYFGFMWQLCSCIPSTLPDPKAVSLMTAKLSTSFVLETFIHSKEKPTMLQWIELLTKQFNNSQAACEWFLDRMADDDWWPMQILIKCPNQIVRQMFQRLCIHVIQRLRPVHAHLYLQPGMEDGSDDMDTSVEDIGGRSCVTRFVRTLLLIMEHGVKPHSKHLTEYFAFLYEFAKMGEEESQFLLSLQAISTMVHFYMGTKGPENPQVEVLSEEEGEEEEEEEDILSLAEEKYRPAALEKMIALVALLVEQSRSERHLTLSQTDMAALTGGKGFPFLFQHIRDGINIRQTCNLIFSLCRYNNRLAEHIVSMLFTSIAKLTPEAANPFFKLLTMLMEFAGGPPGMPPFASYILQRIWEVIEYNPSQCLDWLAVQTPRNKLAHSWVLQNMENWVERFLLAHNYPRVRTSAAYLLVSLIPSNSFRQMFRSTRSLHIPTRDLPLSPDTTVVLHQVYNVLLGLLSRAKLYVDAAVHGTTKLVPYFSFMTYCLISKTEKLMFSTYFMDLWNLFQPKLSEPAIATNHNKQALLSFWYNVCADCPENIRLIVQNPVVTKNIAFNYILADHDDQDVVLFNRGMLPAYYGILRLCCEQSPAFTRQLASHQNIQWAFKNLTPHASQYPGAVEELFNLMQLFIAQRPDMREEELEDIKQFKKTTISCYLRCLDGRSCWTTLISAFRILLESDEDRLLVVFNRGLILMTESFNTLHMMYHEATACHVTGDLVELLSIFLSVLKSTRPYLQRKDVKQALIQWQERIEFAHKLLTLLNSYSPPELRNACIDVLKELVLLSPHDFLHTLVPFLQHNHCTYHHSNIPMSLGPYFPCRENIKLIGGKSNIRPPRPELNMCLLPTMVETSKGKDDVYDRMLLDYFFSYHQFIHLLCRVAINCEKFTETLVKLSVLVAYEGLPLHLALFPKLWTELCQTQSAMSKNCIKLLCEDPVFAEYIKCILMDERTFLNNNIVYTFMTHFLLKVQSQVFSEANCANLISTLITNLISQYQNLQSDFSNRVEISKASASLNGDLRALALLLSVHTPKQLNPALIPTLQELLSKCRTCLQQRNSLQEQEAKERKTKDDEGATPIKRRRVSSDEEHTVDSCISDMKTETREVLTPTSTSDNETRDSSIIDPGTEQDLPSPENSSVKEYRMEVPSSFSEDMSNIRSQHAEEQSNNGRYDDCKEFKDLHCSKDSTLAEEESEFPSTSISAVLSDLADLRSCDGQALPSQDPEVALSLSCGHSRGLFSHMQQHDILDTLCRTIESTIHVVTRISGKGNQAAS
Outline: (§1)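 Each value is an average log2 ratio of fragment to vehicle, tested by unpaired t-test. The underlying Spectronaut label-free quantities were global-median-normalised, and only proteins with ≥2 unique peptides were included. Triplicate HEK293T lysate samples (495 µg) were exposed to fragment at 200 µM or vehicle for 3 h, then to Biotin-Ahx-Ub-VS at 0.5 µM final for 1 h, before NeutrAvidin enrichment of labelled DUBs, LysC and trypsin digestion, and diaPASEF LC-MS/MS.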

USP36 = molecular target: T1, USP36 (UniProt Q9P275)
T1 sequence (whole entry): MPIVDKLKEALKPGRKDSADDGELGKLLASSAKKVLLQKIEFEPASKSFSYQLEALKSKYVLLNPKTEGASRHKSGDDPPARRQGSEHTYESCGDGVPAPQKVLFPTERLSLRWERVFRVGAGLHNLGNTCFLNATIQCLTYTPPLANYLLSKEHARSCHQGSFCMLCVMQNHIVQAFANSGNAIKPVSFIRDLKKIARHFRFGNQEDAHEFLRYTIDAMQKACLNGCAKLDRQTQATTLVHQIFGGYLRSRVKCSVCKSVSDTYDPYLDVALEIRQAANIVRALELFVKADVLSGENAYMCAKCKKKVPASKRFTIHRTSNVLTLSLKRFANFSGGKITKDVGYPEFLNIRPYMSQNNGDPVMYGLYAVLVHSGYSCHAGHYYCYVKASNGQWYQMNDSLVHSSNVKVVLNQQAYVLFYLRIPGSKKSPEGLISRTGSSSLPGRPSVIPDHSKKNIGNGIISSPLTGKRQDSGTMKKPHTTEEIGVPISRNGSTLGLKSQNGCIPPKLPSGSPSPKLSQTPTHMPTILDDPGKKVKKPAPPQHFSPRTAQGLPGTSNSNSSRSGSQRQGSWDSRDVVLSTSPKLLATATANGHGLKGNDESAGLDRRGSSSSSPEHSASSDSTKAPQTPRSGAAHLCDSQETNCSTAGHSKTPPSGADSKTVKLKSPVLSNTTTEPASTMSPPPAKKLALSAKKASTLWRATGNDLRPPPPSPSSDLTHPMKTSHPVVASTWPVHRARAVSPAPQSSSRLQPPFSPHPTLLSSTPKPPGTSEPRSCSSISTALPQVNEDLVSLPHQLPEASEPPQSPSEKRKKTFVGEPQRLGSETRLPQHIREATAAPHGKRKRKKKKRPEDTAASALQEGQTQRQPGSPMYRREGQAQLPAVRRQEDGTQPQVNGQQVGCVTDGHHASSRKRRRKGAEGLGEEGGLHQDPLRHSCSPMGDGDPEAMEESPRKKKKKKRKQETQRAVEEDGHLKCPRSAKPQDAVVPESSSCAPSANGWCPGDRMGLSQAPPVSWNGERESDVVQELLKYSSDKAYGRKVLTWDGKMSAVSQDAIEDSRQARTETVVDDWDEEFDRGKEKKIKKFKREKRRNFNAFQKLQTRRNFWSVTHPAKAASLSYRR
Outline: as §1

USP38 = molecular target: T2, USP38 (UniProt Q8NB14)
T2 sequence (whole entry): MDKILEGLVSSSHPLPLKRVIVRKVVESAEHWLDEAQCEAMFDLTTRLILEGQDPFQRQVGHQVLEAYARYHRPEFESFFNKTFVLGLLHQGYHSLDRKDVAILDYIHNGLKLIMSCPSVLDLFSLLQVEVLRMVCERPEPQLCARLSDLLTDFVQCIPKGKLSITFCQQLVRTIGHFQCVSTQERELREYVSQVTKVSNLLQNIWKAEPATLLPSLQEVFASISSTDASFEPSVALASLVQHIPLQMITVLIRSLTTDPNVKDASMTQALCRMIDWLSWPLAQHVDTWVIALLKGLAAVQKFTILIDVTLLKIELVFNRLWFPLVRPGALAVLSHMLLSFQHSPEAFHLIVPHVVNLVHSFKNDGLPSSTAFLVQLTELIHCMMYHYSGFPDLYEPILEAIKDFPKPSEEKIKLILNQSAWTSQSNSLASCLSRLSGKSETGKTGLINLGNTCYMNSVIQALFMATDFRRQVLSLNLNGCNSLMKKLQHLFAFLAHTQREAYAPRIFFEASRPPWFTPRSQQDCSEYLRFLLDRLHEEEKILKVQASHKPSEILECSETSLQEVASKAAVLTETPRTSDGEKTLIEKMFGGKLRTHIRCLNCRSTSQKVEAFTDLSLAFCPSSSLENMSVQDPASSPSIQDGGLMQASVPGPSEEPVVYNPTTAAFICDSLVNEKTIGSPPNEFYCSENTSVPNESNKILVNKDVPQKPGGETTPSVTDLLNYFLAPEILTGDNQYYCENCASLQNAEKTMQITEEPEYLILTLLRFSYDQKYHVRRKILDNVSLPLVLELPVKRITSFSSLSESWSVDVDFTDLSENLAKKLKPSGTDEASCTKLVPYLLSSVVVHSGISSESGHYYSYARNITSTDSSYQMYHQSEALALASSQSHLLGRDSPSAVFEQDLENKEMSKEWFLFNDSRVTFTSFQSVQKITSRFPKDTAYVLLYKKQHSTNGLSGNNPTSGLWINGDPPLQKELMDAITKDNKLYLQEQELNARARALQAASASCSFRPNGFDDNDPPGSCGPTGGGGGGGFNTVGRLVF
Outline: as §1

USP39 = molecular target: T3, USP39 (UniProt Q53GS9)
T3 sequence (whole entry): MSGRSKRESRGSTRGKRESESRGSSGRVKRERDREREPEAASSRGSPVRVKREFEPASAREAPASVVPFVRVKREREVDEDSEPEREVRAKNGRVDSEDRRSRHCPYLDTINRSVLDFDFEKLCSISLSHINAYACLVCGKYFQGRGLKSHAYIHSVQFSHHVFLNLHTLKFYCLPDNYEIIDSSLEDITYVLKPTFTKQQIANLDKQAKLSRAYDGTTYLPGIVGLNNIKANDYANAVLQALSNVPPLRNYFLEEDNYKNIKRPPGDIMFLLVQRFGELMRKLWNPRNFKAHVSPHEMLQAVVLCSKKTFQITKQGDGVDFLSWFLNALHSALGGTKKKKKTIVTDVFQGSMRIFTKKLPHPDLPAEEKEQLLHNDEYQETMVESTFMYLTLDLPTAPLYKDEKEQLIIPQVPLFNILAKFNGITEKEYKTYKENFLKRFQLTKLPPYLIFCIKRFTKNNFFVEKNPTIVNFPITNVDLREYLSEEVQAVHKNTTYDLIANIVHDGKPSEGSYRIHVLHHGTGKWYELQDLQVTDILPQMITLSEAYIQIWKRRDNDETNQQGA
Outline: as §1

USP4 = molecular target: T4, USP4 (UniProt Q13107)
T4 sequence (whole entry): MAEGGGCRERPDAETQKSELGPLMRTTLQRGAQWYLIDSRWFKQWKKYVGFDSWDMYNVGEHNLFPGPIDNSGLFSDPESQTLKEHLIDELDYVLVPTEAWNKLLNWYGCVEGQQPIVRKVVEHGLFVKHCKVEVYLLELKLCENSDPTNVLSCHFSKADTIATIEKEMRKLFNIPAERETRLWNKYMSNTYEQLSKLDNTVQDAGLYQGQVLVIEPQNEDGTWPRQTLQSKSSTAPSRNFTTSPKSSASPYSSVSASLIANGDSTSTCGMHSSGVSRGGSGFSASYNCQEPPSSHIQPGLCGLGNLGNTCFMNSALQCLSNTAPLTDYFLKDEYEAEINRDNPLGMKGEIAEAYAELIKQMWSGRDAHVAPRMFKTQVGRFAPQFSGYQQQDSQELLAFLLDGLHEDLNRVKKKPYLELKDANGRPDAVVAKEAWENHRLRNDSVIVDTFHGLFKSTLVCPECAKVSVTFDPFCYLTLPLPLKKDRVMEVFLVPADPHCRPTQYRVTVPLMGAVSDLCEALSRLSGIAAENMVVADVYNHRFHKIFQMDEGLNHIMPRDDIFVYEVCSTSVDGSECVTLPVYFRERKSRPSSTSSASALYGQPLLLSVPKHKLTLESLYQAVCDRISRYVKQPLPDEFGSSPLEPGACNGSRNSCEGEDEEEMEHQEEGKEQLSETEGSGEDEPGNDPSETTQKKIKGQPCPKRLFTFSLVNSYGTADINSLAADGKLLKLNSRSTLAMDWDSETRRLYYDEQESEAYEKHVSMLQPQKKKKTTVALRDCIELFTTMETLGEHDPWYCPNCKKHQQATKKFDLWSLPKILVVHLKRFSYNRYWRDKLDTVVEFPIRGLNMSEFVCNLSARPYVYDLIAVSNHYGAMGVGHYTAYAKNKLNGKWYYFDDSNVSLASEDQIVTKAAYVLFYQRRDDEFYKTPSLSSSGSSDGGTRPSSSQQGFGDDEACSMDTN
Outline: as §1

Measured: log2 ratio of Biotin-Ahx-Ub-VS probe labelling

Cc1nc(CNC(=O)CCl)c2ccccn12.Cl
inactive: USP34 -0.0794 | USP36 -0.09 | USP38 -0.0607 | USP39 0.302 | USP4 -0.0724
